# Where a name gives a salt, the structure may show the parent alone.
# Tests used:
# U-2932 [1] = assay: growth inhibition by drug alone (1 - RLU/untreated control) (fraction); higher = stronger inhibition; settings: 177Lu-lilotomab satetraxetan 0 ug/ml
# Method in brief: (§1)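 Growth inhibition was calculated from RealTime-Glo RLU against untreated no-drug wells. Values equal 1 − RLU/mean of 48 untreated no-drug wells per plate, read daily from day 3 after 1 h at 37°C. RIVA and U-2932 cells, with or without 18 h pretreatment by a radiolabelled anti-CD37 antibody conjugate (~600 MBq/mg; 0.5 µg/ml RIVA, 1 µg/ml U-2932), were washed and plated at 3,000 cells/well on compound-printed plates at 10/100 nM (RIVA) or 10/1,000 nM (U-2932).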
# RIVA [2] = assay: as above; settings: 177Lu-lilotomab satetraxetan 0 ug/ml
# Method in brief: as §1
# U-2932 [3] = assay: growth inhibition by drug plus 177Lu-lilotomab satetraxetan (1 - RLU/untreated control) (fraction); higher = stronger inhibition; settings: 177Lu-lilotomab satetraxetan 1 ug/ml
# Method in brief: as §1
# RIVA [4] = assay: as above; settings: 177Lu-lilotomab satetraxetan 0.5 ug/ml
# Method in brief: as §1
Compound,"growth inhibition by drug alone (U-2932 [1]; 10 nM, time (day): 3)","growth inhibition by drug alone (U-2932 [1]; 10 nM, time (day): 4)","growth inhibition by drug alone (U-2932 [1]; 10 nM, time (day): 5)","growth inhibition by drug alone (U-2932 [1]; 10 nM, time (day): 6)","growth inhibition by drug alone (U-2932 [1]; 1000 nM, time (day): 3)","growth inhibition by drug alone (U-2932 [1]; 1000 nM, time (day): 4)","growth inhibition by drug alone (U-2932 [1]; 1000 nM, time (day): 5)","growth inhibition by drug alone (U-2932 [1]; 1000 nM, time (day): 6)","growth inhibition by drug alone (RIVA [2]; 10 nM, time (day): 3)","growth inhibition by drug alone (RIVA [2]; 10 nM, time (day): 4)","growth inhibition by drug alone (RIVA [2]; 10 nM, time (day): 5)","growth inhibition by drug alone (RIVA [2]; 10 nM, time (day): 6)","growth inhibition by drug alone (RIVA [2]; 100 nM, time (day): 3)","growth inhibition by drug alone (RIVA [2]; 100 nM, time (day): 4)","growth inhibition by drug alone (RIVA [2]; 100 nM, time (day): 5)","growth inhibition by drug alone (RIVA [2]; 100 nM, time (day): 6)","growth inhibition by drug plus 177Lu-lilotomab satetraxetan (U-2932 [3]; 10 nM, time (day): 3)","growth inhibition by drug plus 177Lu-lilotomab satetraxetan (U-2932 [3]; 10 nM, time (day): 4)","growth inhibition by drug plus 177Lu-lilotomab satetraxetan (U-2932 [3]; 10 nM, time (day): 5)","growth inhibition by drug plus 177Lu-lilotomab satetraxetan (U-2932 [3]; 10 nM, time (day): 6)","growth inhibition by drug plus 177Lu-lilotomab satetraxetan (U-2932 [3]; 1000 nM, time (day): 3)","growth inhibition by drug plus 177Lu-lilotomab satetraxetan (U-2932 [3]; 1000 nM, time (day): 4)","growth inhibition by drug plus 177Lu-lilotomab satetraxetan (U-2932 [3]; 1000 nM, time (day): 5)","growth inhibition by drug plus 177Lu-lilotomab satetraxetan (U-2932 [3]; 1000 nM, time (day): 6)","growth inhibition by drug plus 177Lu-lilotomab satetraxetan (RIVA [4]; 10 nM, time (day): 3)","growth inhibition by drug plus 177Lu-lilotomab satetraxetan (RIVA [4]; 10 nM, time (day): 4)","growth inhibition by drug plus 177Lu-lilotomab satetraxetan (RIVA [4]; 10 nM, time (day): 5)","growth inhibition by drug plus 177Lu-lilotomab satetraxetan (RIVA [4]; 10 nM, time (day): 6)","growth inhibition by drug plus 177Lu-lilotomab satetraxetan (RIVA [4]; 100 nM, time (day): 3)","growth inhibition by drug plus 177Lu-lilotomab satetraxetan (RIVA [4]; 100 nM, time (day): 4)","growth inhibition by drug plus 177Lu-lilotomab satetraxetan (RIVA [4]; 100 nM, time (day): 5)","growth inhibition by drug plus 177Lu-lilotomab satetraxetan (RIVA [4]; 100 nM, time (day): 6)"
CC1(C)CCC(c2ccc(Cl)cc2)=C(CN2CCN(c3ccc(C(=O)NS(=O)(=O)c4ccc(N[C@H](CCN5CCOCC5)CSc5ccccc5)c(S(=O)(=O)C(F)(F)F)c4)cc3)CC2)C1 [ABT-263 (Navitoclax)],-0.00418,-0.0018,-0.0135,0.024,0.0839,0.635,0.85,0.894,0.116,0.0668,0.0479,-0.0157,0.977,0.976,0.975,0.974,-0.0296,-0.00166,0.0241,0.15,0.115,0.591,0.816,0.904,0.568,0.593,0.605,0.604,0.984,0.983,0.983,0.983
C[C@H](NC(=O)Cc1cc(F)cc(F)c1)C(=O)N[C@@H]1C(=O)N(C)c2ccccc2-c2ccccc21,-0.0485,-0.0319,-0.0413,0.0451,-0.0641,-0.0187,-0.0724,-0.157,-0.258,-0.261,-0.314,-0.599,-0.307,-0.355,-0.331,-0.429,-0.062,-0.041,-0.0625,-0.0177,-0.026,0.0466,0.00781,-0.0375,0.291,0.422,0.458,0.48,0.298,0.4,0.412,0.389
CN(NC(=O)CC(=O)NN(C)C(=S)c1ccccc1)C(=S)c1ccccc1 [Elesclomol],0.796,0.791,0.818,0.825,0.982,0.982,0.983,0.984,0.97,0.964,0.963,0.964,0.976,0.976,0.975,0.974,0.854,0.88,0.914,0.935,0.983,0.982,0.984,0.987,0.972,0.968,0.972,0.974,0.987,0.988,0.987,0.988
C#CCN(C)CC1=Cc2ccccc2Oc2ccccc21,0.0712,0.0296,-0.0381,-0.0948,0.056,0.0596,0.000991,0.0366,-0.0236,-0.0211,-0.0438,-0.145,-0.121,-0.0828,-0.112,-0.138,0.0301,0.075,0.128,0.198,0.0289,0.0839,0.129,0.233,0.602,0.618,0.628,0.62,0.573,0.617,0.634,0.63
Fc1cc(-c2cccc3ncc(-c4cnn(C5CCNCC5)c4)nc23)cc(F)c1CN1CCOCC1,0.107,0.069,-0.083,-0.0936,0.0551,0.07,0.0444,-0.14,0.0385,0.00291,-0.0745,-0.286,-0.358,-0.305,-0.287,-0.341,0.0469,0.0958,0.15,0.179,0.041,0.106,0.135,0.237,0.548,0.579,0.59,0.593,0.571,0.589,0.6,0.592
CN(C)C[C@@H]1CCn2cc(c3ccccc32)C2=C(C(=O)NC2=O)c2cn(c3ccccc23)CCO1,0.148,0.0748,0.0024,-0.0699,0.292,0.306,0.226,0.249,0.0588,0.0867,-0.0102,-0.214,0.041,0.0997,0.0496,-0.0383,0.0704,0.125,0.141,0.173,0.448,0.48,0.458,0.49,0.423,0.561,0.581,0.582,0.462,0.539,0.554,0.545
COc1cccc2c1C(=O)c1c(O)c3c(c(O)c1C2=O)C[C@@](O)(C(=O)CO)C[C@@H]3O[C@H]1C[C@H](N)[C@@H](O)[C@H](C)O1 [Epirubicin Hydrochloride],0.0435,0.0793,0.0717,0.093,0.943,0.964,0.975,0.98,-0.0808,0.0051,0.0307,0.0473,0.436,0.719,0.848,0.91,0.24,0.323,0.39,0.484,0.965,0.977,0.982,0.986,0.734,0.792,0.829,0.863,0.887,0.93,0.949,0.967
